Hit rate of the full screen: of about 5,500 compounds, about 2,000 (36%) were called active. Inconclusive results (about 18%) are left out. No stated cut-off is given here; in the data, active means normalized growth mostly below about 0.91 (no sharp cut-off); inconclusive means no clear call, values can overlap the other calls; inactive means mostly above about 0.92. The list shows a part of the results.
Test: chemical genetic growth profiling, strain panel (AID 1159580);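 further: tested at 20 µM; growth read once vehicle control cultures reached saturation at 30 °C; 1 = growth at the plate median or of vehicle wells; lower values mean less growth of the strain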
Details: S. cerevisiae deletion strains, growth OD
[1] = locus YJL187C, strain SWE1, hits give low values
[2] = locus YDL101C, strain DUN1, hits give low values
[3] = locus YHR030C, strain SLT2, hits give low values

Measured: normalized growth

COC(=O)C1=COC(OC2OC(CO)C(O)C(O)C2O)C2C(C)CC(=O)C12 (configuration not stated)
inactive: locus YAL021C, strain ccr4, hits give low values 1.03 | locus YAL026C, strain drs2, hits give low values 1.02 | locus YAL030W, strain snc1, hits give low values 1.03 | locus YBL061C, strain skt5, hits give low values 1.02 | locus YBR009C, strain hhf1, hits give low values 1.01 | locus YBR023C, strain chs3, hits give low values 1.03 | locus YBR171W, strain sec66, hits give low values 1.04 | locus YBR231C, strain swc5, hits give low values 1.04 | locus YBR279W, strain paf1, hits give low values 1.03 | locus YCL011C, strain gbp2, hits give low values 1.03 | locus YCL016C, strain dcc1, hits give low values 1.02 | locus YCL061C, strain MRC1, hits give low values 1.03 | locus YCL069W, strain vba3, hits give low values 1.03 | locus YCR088W, strain abp1, hits give low values 1.03 | locus YDL005C, strain med2, hits give low values 1.04 | locus YDL040C, strain nat1, hits give low values 1.03 | locus YDR001C, strain nth1, hits give low values 1.03 | locus YDR069C, strain doa4, hits give low values 1.02 | locus YDR137W, strain rgp1, hits give low values 1.07 | locus YDR159W, strain sac3, hits give low values 1.01 | locus YDR195W, strain ref2 1.02 | locus YDR297W, strain sur2, hits give low values 1.02 | locus YDR334W, strain swr1, hits give low values 1.03 | locus YDR335W, strain msn5, hits give low values 1.03 | locus YDR392W, strain spt3, hits give low values 0.935 | locus YEL003W, strain gim4, hits give low values 1.03 | locus YEL037C, strain rad23, hits give low values 1.02 | locus YEL061C, strain CIN8 (second series), hits give low values 1.03 | locus YER015W, strain faa2, hits give low values 1.04 | locus YER016W, strain bim1, hits give low values 1.04 | locus YER111C, strain swi4, hits give low values 1.03 | locus YER155C, strain BEM2 (second series), hits give low values 1.02 | locus YFR010W, strain ubp6, hits give low values 1.03 | locus YGL167C, strain pmr1, hits give low values 1.03 | locus YGL173C, strain kem1, hits give low values 1.03 | locus YGL227W, strain vid30, hits give low values 1.03 | locus YGL240W, strain doc1, hits give low values 1.02 | locus YGL253W, strain hxk2, hits give low values 1.05 | locus YHR013C, strain ard1, hits give low values 1.07 | locus YHR027C, strain rpn1, hits give low values 1.03 | locus YHR142W, strain chs7, hits give low values 1.04 | locus YJL092W, strain hpr5, hits give low values 1.03 | locus YJL095W, strain BCK1 (second series), hits give low values 1.03 | locus YJL115W, strain asf1, hits give low values 1.02 | locus YJL129C, strain trk1, hits give low values 1.06 | locus YJL154C, strain vps35, hits give low values 1.02 | locus YJL164C, strain tpk1, hits give low values 1.01 | locus YJL166W, strain qcr8, hits give low values 1.05 | [1] 1.04 | locus YKL160W, strain elf1, hits give low values 1.04 | locus YKR026C, strain gcn3, hits give low values 1.03 | locus YKR091W, strain srl3, hits give low values 1.02 | locus YLL001W, strain dnm1, hits give low values 1.05 | locus YLL026W, hits give low values 1.02 | locus YLL041C, strain sdh2, hits give low values 1.02 | locus YLR027C, strain aat2, hits give low values 1.02 | locus YLR221C, strain rsa3, hits give low values 1.03 | locus YLR258W, strain gsy2, hits give low values 1.01 | locus YLR262C, strain YPT6 (second series), hits give low values 1.05 | locus YLR320W, strain mms22, hits give low values 1.04 | locus YLR342W, strain FKS1, hits give low values 1.03 | locus YLR357W, strain rsc2, hits give low values 1.05 | locus YLR370C, strain arc18, hits give low values 1.03 | locus YLR384C, strain iki3, hits give low values 1.02 | locus YML120C, strain ndi1, hits give low values 1.03 | locus YMR058W, strain fet3, hits give low values 1.03 | locus YMR125W, strain sto1, hits give low values 1.04 | locus YMR129W, hits give low values 1.03 | locus YMR205C, strain PFK2, hits give low values 1.05 | locus YMR231W, strain pep5, hits give low values 1.03 | locus YNL071W, strain lat1, hits give low values 1.04 | locus YNL209W, strain ssb2, hits give low values 1.02 | locus YNL248C, strain rpa49, hits give low values 1.06 | locus YNL322C, strain KRE1 (second series), hits give low values 1.03 | locus YNR049C, strain mso1, hits give low values 1.02 | locus YOR001W, strain rrp6, hits give low values 0.987 | locus YOR070C, strain gyp1, hits give low values 1.02 | locus YOR080W, strain dia2, hits give low values 1.02 | locus YOR083W, strain WHI5, hits give low values 1.04 | locus YOR106W, strain vam3, hits give low values 1.09 | locus YOR265W, strain rbl2, hits give low values 1.01 | locus YOR270C, strain vph1, hits give low values 1.11 | locus YOR290C, strain snf2, hits give low values 1.03 | locus YPL051W, strain arl3, hits give low values 1.04 | locus YPL078C, strain atp4, hits give low values 1.06 | locus YPL106C, strain sse1, hits give low values 1.01 | locus YPL240C, strain hsp82, hits give low values 1.02

O=C(c1csc(-c2ccc(Cl)cc2)c1)N1CCCCC1
active: [3] 0.588 | locus YLR113W, strain HOG1, hits give low values 0.711 | locus YPL256C, strain CLN2, hits give low values 0.766
inactive: locus YAR019C, strain CDC15, hits give low values 0.95 | locus YBL105C, strain PKC1, hits give low values 0.953 | locus YBR135W, strain CKS1, hits give low values 0.943 | locus YBR136W, strain MEC1, hits give low values 0.952 | locus YBR160W, strain CDC28, hits give low values 0.944 | locus YDL017W, strain CDC7, hits give low values 0.957 | locus YDL028C, strain MPS1, hits give low values 0.951 | [2] 0.946 | locus YDL108W, strain KIN28, hits give low values 0.953 | locus YDL132W, strain cdc53, hits give low values 0.941 | locus YDL214C, strain PRR2, hits give low values 0.849 | locus YDR052C, strain DBF4, hits give low values 0.952 | locus YDR054C, strain cdc34, hits give low values 0.935 | locus YDR226W, strain ADK1, hits give low values 0.948 | locus YDR477W, strain SNF1, hits give low values 0.851 | locus YER123W, strain YCK3, hits give low values 0.83 | locus YER133W, strain GLC7, hits give low values 0.857 | locus YFL009W, strain cdc4, hits give low values 0.942 | locus YFL029C, strain CAK1, hits give low values 0.944 | locus YFR003C, strain YPI1, hits give low values 0.96 | locus YFR019W, strain FAB1, hits give low values 0.882 | locus YFR028C, strain CDC14, hits give low values 0.948 | locus YGR040W, strain KSS1, hits give low values 0.844 | locus YGR052W, strain FMP48, hits give low values 0.918 | locus YGR092W, strain DBF2, hits give low values 0.834 | locus YHR079C, strain IRE1, hits give low values 0.785 | locus YHR082C, strain KSP1, hits give low values 0.831 | locus YHR205W, strain SCH9, hits give low values 0.801 | locus YIL147C, strain SLN1, hits give low values 0.948 | locus YJL095W, strain BCK1, hits give low values 0.714 | locus YJL128C, strain PBS2, hits give low values 0.878 | locus YJL157C, strain FAR1, hits give low values 0.838 | locus YJR016C, strain ILV3, hits give low values 0.954 | locus YJR066W, strain TOR1 (second series), hits give low values 0.764 | locus YJR066W, strain TOR1, hits give low values 0.759 | locus YKL048C, strain ELM1, hits give low values 0.904 | locus YKL067W, strain YNK1, hits give low values 0.857 | locus YKL101W, strain HSL1, hits give low values 0.884 | locus YKL193C, strain SDS22, hits give low values 0.951 | locus YKL203C, strain TOR2, hits give low values 0.868 | locus YLR133W, strain CKI1, hits give low values 0.862 | locus YLR403W, strain SFP1, hits give low values 0.79 | locus YML070W, strain DAK1, hits give low values 0.847 | locus YMR001C, strain CDC5, hits give low values 0.94 | locus YMR205C, strain PFK2 (second series), hits give low values 0.866 | locus YMR277W, strain FCP1, hits give low values 0.944 | locus YNL006W, strain LST8, hits give low values 0.953 | locus YNL020C, strain ARK1, hits give low values 0.84 | locus YNL161W, strain CBK1, hits give low values 0.953 | locus YNL183C, strain NPR1, hits give low values 0.801 | locus YNL207W, strain RIO2, hits give low values 0.928 | locus YNL222W, strain SSU72, hits give low values 0.958 | locus YNL307C, strain MCK1 (second series), hits give low values 0.845 | locus YOL078W, strain AVO1, hits give low values 0.948 | locus YOL136C, strain PFK27, hits give low values 0.823 | locus YOR061W, strain CKA2, hits give low values 0.803 | locus YOR119C, strain RIO1, hits give low values 0.903 | locus YOR231W, strain MKK1, hits give low values 0.797 | locus YOR329C, strain SCD5, hits give low values 0.954 | locus YPL031C, strain PHO85, hits give low values 0.815 | locus YPL153C, strain RAD53, hits give low values 0.831 | locus YPL204W, strain HRR25, hits give low values 0.812 | locus YPL209C, strain IPL1, hits give low values 0.956 | locus YPR025C, strain CCL1, hits give low values 0.944 | locus YPR106W, strain ISR1, hits give low values 0.95 | locus YPR111W, strain DBF20, hits give low values 0.935 | strain NNK1, hits give low values 0.93 | strain TSCII, hits give low values 0.942

O=C(c1c(F)cccc1F)N1CCN(C(=O)c2c(F)cccc2F)CC1
inactive: locus YAL013W, strain DEP1, hits give low values 1.01 | locus YBR229C, strain ROT2, hits give low values 0.987 | [2] 1 | locus YDL134C, strain PPH21, hits give low values 0.973 | locus YDR150W, strain NUM1, hits give low values 1.02 | locus YEL061C, strain CIN8, hits give low values 0.945 | locus YGR078C, strain PAC10, hits give low values 1.02 | [3] 1.11 | locus YHR087W, strain rtc3, hits give low values 0.98 | [1] 1 | locus YJR043C, strain POL32, hits give low values 1.02 | locus YJR075W, strain HOC1, hits give low values 0.988 | locus YKL190W, strain CNB1, hits give low values 0.984 | locus YLR039C, strain RIC1, hits give low values 1.09 | locus YLR058C, strain SHM2 (second series), hits give low values 0.985 | locus YLR085C, strain ARP6, hits give low values 0.951 | locus YLR262C, strain YPT6, hits give low values 1.06 | locus YML094W, strain GIM5, hits give low values 0.996 | locus YMR219W, strain ESC1, hits give low values 1 | locus YMR263W, strain SAP30, hits give low values 0.99 | locus YMR307W, strain GAS1, hits give low values 0.964 | locus YNL128W, strain TEP1, hits give low values 0.978 | locus YNL153C, strain GIM3, hits give low values 1.02 | locus YNL298W, strain CLA4 (second series), hits give low values 0.962 | locus YNL322C, strain KRE1, hits give low values 0.99 | locus YNR030W, strain Alg12, hits give low values 0.976 | locus YPL055C, strain LGE1, hits give low values 0.98 | locus YPL241C, strain CIN2, hits give low values 1.01 | locus YPR135W, strain CTF4, hits give low values 1.01

Reference: PubChem BioAssay AID1159580 (chemical genetic matrix, 2015)
